Test results as given in publication PMC7862700, “An all-to-all approach to the identification of sequence-specific readers for epigenetic DNA modifications on cytosine”.

Legend:
Experiment in all cases: DAPPL (digital affinity profiling via proximity ligation, sequencing); 10 mM Tris-HCl pH 7.5, 50 mM NaCl, 1 mM DTT, 4% glycerol, room temperature, 30 min; GST-TFs on glutathione beads, 16-mer random dsDNA library, 0.1% formaldehyde crosslink after washing; high values mean tight binding
Details in all cases: protein: recombinant; tags: N-terminal GST; dsDNA, one strand shown
ERF = biological target: T1, ERF (Homo sapiens, UniProt P50548 1-548)
T1 sequence: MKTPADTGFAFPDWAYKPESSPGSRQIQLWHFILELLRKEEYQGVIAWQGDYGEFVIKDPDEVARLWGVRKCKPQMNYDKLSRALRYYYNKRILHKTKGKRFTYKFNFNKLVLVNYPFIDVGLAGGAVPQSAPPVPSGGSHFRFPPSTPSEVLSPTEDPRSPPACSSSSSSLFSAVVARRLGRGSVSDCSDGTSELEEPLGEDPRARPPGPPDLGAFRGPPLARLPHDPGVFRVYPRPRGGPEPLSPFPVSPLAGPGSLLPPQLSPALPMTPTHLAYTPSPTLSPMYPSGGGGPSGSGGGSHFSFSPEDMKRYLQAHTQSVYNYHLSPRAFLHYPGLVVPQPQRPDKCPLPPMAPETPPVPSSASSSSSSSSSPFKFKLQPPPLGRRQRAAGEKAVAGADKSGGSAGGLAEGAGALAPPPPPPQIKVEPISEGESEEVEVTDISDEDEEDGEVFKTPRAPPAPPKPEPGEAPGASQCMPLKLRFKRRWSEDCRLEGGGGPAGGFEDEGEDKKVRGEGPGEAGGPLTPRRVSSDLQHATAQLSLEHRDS
Method in brief: (§1)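 After expression in yeast as GST fusions, human transcription factors were bound to glutathione beads, DNA-barcoded and mixed with a tag-only sample. The pools were incubated with 200 nmole of a 16-mer random double-stranded DNA library in Tris/NaCl/DTT/glycerol buffer (30 min, room temperature), washed and crosslinked with 0.1% formaldehyde. Proximity ligation with BsaI/T4 ligase ran for 1 h at 37 °C, before PCR amplification and sequencing on an Illumina NextSeq500. Binding signal is a hexamer's read frequency for a factor divided by its frequency for the tag-only sample.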

ETV3L = biological target: T2, ETV3L (Homo sapiens, UniProt Q6ZN32 1-361)
T2 sequence: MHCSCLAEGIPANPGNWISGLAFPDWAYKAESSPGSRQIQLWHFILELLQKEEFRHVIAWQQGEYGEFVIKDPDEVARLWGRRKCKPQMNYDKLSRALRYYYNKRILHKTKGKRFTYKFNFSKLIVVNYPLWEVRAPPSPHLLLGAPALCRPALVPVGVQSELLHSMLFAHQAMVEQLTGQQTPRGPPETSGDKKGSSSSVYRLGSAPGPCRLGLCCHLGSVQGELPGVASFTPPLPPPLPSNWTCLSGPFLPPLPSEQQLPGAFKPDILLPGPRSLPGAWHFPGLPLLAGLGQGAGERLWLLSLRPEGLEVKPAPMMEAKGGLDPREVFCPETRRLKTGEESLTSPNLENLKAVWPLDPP
Method in brief: as §1

ETS2 = biological target: T3, ETS2 (Homo sapiens, UniProt P15036 1-469)
T3 sequence: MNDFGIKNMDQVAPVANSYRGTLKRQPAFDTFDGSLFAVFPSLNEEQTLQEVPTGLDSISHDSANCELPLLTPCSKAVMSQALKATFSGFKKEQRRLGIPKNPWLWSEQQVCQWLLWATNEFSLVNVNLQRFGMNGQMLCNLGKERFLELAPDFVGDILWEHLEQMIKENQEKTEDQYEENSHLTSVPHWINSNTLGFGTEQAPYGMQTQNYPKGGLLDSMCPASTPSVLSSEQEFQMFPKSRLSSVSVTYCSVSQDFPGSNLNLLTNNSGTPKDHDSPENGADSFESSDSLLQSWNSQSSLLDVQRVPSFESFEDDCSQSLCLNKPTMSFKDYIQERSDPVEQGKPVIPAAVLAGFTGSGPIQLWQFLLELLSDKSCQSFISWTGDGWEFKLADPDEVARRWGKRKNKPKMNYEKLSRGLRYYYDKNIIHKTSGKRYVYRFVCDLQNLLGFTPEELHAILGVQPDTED
Method in brief: as §1

SPDEF = biological target: T4, SPDEF (Homo sapiens, UniProt O95238 1-335)
T4 sequence: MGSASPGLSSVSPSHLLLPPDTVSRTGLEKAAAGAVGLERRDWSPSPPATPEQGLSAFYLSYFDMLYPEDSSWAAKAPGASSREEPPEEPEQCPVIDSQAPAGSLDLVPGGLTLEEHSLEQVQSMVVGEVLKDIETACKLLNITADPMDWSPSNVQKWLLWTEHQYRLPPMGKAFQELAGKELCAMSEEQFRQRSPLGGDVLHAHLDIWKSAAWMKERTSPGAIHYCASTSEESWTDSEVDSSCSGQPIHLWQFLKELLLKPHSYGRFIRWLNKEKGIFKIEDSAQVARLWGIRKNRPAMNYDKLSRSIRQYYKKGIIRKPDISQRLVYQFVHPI
Method in brief: as §1

ETV7 = biological target: T5, ETV7 (Homo sapiens, UniProt Q9Y603 1-341)
T5 sequence: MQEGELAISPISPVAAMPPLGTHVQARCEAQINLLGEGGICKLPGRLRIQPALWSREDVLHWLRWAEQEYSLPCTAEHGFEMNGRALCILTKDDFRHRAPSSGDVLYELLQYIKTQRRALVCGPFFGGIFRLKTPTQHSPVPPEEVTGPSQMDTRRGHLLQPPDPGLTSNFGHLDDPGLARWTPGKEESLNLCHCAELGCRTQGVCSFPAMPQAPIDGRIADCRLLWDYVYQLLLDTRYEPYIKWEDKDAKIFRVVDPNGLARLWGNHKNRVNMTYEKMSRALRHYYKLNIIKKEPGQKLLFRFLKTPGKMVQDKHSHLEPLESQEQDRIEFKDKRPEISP
Method in brief: as §1

ELF5 = biological target: T6, ELF5 (Homo sapiens, UniProt Q9UKW6-2 1-255)
T6 sequence: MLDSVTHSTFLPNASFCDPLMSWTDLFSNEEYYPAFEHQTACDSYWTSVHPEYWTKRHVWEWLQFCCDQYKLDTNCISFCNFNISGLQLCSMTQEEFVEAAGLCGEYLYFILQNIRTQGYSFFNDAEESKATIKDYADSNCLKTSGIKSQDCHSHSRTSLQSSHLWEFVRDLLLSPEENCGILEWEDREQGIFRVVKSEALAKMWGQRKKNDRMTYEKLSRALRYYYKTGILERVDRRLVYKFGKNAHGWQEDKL
Method in brief: as §1

ETV3 = biological target: T7, ETV3 (Homo sapiens, UniProt P41162-2 1-143)
T7 sequence: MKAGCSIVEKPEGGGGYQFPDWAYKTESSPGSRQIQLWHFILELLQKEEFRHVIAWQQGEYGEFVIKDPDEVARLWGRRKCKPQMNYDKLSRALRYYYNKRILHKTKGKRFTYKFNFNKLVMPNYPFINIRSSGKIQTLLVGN
Method in brief: as §1

ETV6 = ETV6 (Homo sapiens, UniProt P41212 1-452)
Method in brief: as §1

Chain of ETV6 (P41212 whole entry): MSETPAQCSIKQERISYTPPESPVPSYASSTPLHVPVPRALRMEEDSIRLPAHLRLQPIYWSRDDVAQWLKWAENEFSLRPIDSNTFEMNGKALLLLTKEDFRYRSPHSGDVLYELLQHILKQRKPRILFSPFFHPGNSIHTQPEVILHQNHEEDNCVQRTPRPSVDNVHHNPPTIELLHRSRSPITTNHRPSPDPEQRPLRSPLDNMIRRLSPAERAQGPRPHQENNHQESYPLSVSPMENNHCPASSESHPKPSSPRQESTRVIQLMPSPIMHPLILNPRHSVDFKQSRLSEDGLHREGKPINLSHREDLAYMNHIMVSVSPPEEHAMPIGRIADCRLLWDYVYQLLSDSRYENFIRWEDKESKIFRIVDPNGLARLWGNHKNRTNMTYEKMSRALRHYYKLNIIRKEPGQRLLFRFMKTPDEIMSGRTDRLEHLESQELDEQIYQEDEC

| Sequence | binding signal (ERF) | binding signal (ETV3L) | binding signal (ETS2) | binding signal (SPDEF) | binding signal (ETV7) | binding signal (ELF5) | binding signal (ETV3) | binding signal (ETV6) |
| --- | --- | --- | --- | --- | --- | --- | --- | --- |
| ATATCC | 2.67 fold enrichment (6-mer frequency, TF over GST control) | 2.57 fold enrichment (6-mer frequency, TF over GST control) | 2.76 fold enrichment (6-mer frequency, TF over GST control) | 4.48 fold enrichment (6-mer frequency, TF over GST control) | 2.25 fold enrichment (6-mer frequency, TF over GST control) | 3.58 fold enrichment (6-mer frequency, TF over GST control) | 2.89 fold enrichment (6-mer frequency, TF over GST control) | 2.64 fold enrichment (6-mer frequency, TF over GST control) |
| CTGTAC | 1.18 fold enrichment (6-mer frequency, TF over GST control) | 1.35 fold enrichment (6-mer frequency, TF over GST control) | 1.33 fold enrichment (6-mer frequency, TF over GST control) | 1.57 fold enrichment (6-mer frequency, TF over GST control) | 1.22 fold enrichment (6-mer frequency, TF over GST control) | 1.36 fold enrichment (6-mer frequency, TF over GST control) | 1.31 fold enrichment (6-mer frequency, TF over GST control) | 1.3 fold enrichment (6-mer frequency, TF over GST control) |
| ATTCGT | 1.22 fold enrichment (6-mer frequency, TF over GST control) | 1.16 fold enrichment (6-mer frequency, TF over GST control) | 1.26 fold enrichment (6-mer frequency, TF over GST control) | 1.18 fold enrichment (6-mer frequency, TF over GST control) | 1.34 fold enrichment (6-mer frequency, TF over GST control) | 1.11 fold enrichment (6-mer frequency, TF over GST control) | 1.28 fold enrichment (6-mer frequency, TF over GST control) | 1.11 fold enrichment (6-mer frequency, TF over GST control) |
| AACGAT | 1.29 fold enrichment (6-mer frequency, TF over GST control) | 1.19 fold enrichment (6-mer frequency, TF over GST control) | 1.22 fold enrichment (6-mer frequency, TF over GST control) | 1.14 fold enrichment (6-mer frequency, TF over GST control) | 1.17 fold enrichment (6-mer frequency, TF over GST control) | 1.19 fold enrichment (6-mer frequency, TF over GST control) | 1.24 fold enrichment (6-mer frequency, TF over GST control) | 1.25 fold enrichment (6-mer frequency, TF over GST control) |
| AAGTTC | 1.31 fold enrichment (6-mer frequency, TF over GST control) | 1.5 fold enrichment (6-mer frequency, TF over GST control) | 1.55 fold enrichment (6-mer frequency, TF over GST control) | 1.54 fold enrichment (6-mer frequency, TF over GST control) | 1.4 fold enrichment (6-mer frequency, TF over GST control) | 1.57 fold enrichment (6-mer frequency, TF over GST control) | 1.48 fold enrichment (6-mer frequency, TF over GST control) | 1.52 fold enrichment (6-mer frequency, TF over GST control) |
| ATCCTC | 1.34 fold enrichment (6-mer frequency, TF over GST control) | 1.53 fold enrichment (6-mer frequency, TF over GST control) | 1.41 fold enrichment (6-mer frequency, TF over GST control) | 1.56 fold enrichment (6-mer frequency, TF over GST control) | 1.46 fold enrichment (6-mer frequency, TF over GST control) | 1.95 fold enrichment (6-mer frequency, TF over GST control) | 1.51 fold enrichment (6-mer frequency, TF over GST control) | 1.37 fold enrichment (6-mer frequency, TF over GST control) |
| ACTTCT | 1.35 fold enrichment (6-mer frequency, TF over GST control) | 1.65 fold enrichment (6-mer frequency, TF over GST control) | 1.4 fold enrichment (6-mer frequency, TF over GST control) | 1.21 fold enrichment (6-mer frequency, TF over GST control) | 1.5 fold enrichment (6-mer frequency, TF over GST control) | 1.58 fold enrichment (6-mer frequency, TF over GST control) | 1.36 fold enrichment (6-mer frequency, TF over GST control) | 1.58 fold enrichment (6-mer frequency, TF over GST control) |
| TATGCT | 1.18 fold enrichment (6-mer frequency, TF over GST control) | 1.45 fold enrichment (6-mer frequency, TF over GST control) | 1.29 fold enrichment (6-mer frequency, TF over GST control) | 1.36 fold enrichment (6-mer frequency, TF over GST control) | 1.32 fold enrichment (6-mer frequency, TF over GST control) | 1.29 fold enrichment (6-mer frequency, TF over GST control) | 1.32 fold enrichment (6-mer frequency, TF over GST control) | 1.24 fold enrichment (6-mer frequency, TF over GST control) |
